Experimental data: PubChem BioAssay (EPA / NIEHS)
Several values for one entry are separate records, joined by “and”; a condition that tells them apart may be missing. Equal values may be shown once. A structure can be active in one record and inactive in another. Activity calls are given as the source filed them. The calls were made as follows: active = hit-call score of the fitted dose curve at least 0.9, where 1 is the maximum; inactive = score below 0.9.

Assays:
[1] = BSK_hDFCGF_Proliferation: Cell Proliferation Assessment in the BioMAP Diversity Plus: hDFCGF Assay (AID 2283059); details: primary human foreskin fibroblasts;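 also: curves fitted for both rise and fall of signal versus DMSO baseline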
Summary of the method: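 This proliferation readout used SRB total-protein staining of human foreskin fibroblasts […], normalized to DMSO with bidirectional curve fitting.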

[2] = read-out: Macrophage colony-stimulating factor (MCSF), CSF1 (gene 1435); test: BSK_hDFCGF_MCSF: BioMAP Diversity Plus: hDFCGF Assay for Macrophage colony-stimulating factor (MCSF) Biomarker Activity (AID 2283060); details: primary human foreskin fibroblasts; actives raise or lower the signal
Summary of the method: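 fibroblasts (human foreskin, primary), 24 h post-dose; M-CSF by ELISA; bidirectional fit, DMSO = baseline.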

[3] = BSK_hDFCGF_SRB: Viability Assessment in the BioMAP Diversity Plus: hDFCGF Assay (AID 2283061); details: primary human foreskin fibroblasts;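 also: cells exposed to compound for 24 h before the read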
Summary of the method: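 SRB-based viability read on primary human skin fibroblasts at 24 h: TCA fixation, 0.1% dye, 560 nm. Gain or loss of signal is fitted against the DMSO negative control.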

[4] = read-out: TIMP metallopeptidase inhibitor 1 (TIMP1), TIMP1 (gene 7076); test: BSK_hDFCGF_TIMP1: BioMAP Diversity Plus: hDFCGF Assay for TIMP metallopeptidase inhibitor 1 (TIMP1) Biomarker Activity (AID 2283062); details: primary human foreskin fibroblasts; actives raise or lower the signal
Summary of the method: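 Bidirectional curve fitting against DMSO baseline yielded this endpoint, based on ELISA detection of TIMP-1 in primary human foreskin fibroblasts exposed to compound for 24 h.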

[5] = read-out: Monokine induced gamma interferon (MIG), CXCL9 (gene 4283); test: BSK_hDFCGF_MIG: BioMAP Diversity Plus: hDFCGF Assay for Monokine induced gamma interferon (MIG) Biomarker Activity (AID 2283063); details: primary human foreskin fibroblasts; actives raise or lower the signal
Summary of the method: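 Endpoint derived by bidirectional fitting relative to DMSO; MIG quantified via ELISA in primary human foreskin fibroblasts harvested 24 h after dosing.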

[6] = read-out: Matrix Metallopeptidase 1 (MMP1), MMP1 (gene 4312); test: BSK_hDFCGF_MMP1: BioMAP Diversity Plus: hDFCGF Assay for Matrix Metallopeptidase 1 (MMP1) Biomarker Activity (AID 2283064); details: primary human foreskin fibroblasts; actives raise or lower the signal
Summary of the method: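 Primary human foreskin fibroblasts exposed to chemicals for 24 h; MMP1 measured by ELISA. Cytotoxicity tracked by SRB staining in parallel cultures; bidirectional fit relative to DMSO.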

[7] = read-out: Vascular cell adhesion molecule 1 (VCAM1), VCAM1 (gene 7412); test: BSK_hDFCGF_VCAM1: BioMAP Diversity Plus: hDFCGF Assay for Vascular cell adhesion molecule 1 (VCAM1) Biomarker Activity (AID 2283065); details: primary human foreskin fibroblasts; actives raise or lower the signal;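 as to AC50: VCAM-1 protein level quantified by ELISA after 24 h chemical exposure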
Summary of the method: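 Measured after 24 h chemical treatment of primary human skin fibroblasts, VCAM-1 was detected by ELISA and concentration-response analysed in both directions versus DMSO vehicle.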

[8] = read-out: Plasminogen activator inhibitor-1 (PAI1), SERPINE1 (gene 5054); test: BSK_hDFCGF_PAI1: BioMAP Diversity Plus: hDFCGF Assay for Plasminogen activator inhibitor-1 (PAI1) Biomarker Activity (AID 2283066); details: primary human foreskin fibroblasts; actives raise or lower the signal
Summary of the method: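 Human foreskin fibroblasts in the hDFCGF system were dosed with compound for 24 h; PAI-1 was quantified by ELISA. Bidirectional curve fitting used DMSO as negative control and baseline.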

[9] = read-out: Intercellular Adhesion Molecule 1 (ICAM1), ICAM1 (gene 3383); test: BSK_KF3CT_ICAM1: BioMAP Diversity Plus: KF3CT Assay for Intercellular Adhesion Molecule 1 (ICAM1) Biomarker Activity (AID 2283067); details: primary human keratinocytes with fibroblasts; actives raise or lower the signal
Summary of the method: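 Bidirectional curve fitting against a DMSO baseline was applied to ICAM-1 ELISA signal from primary human skin co-cultures harvested 24 h after treatment, with SRB staining of parallel wells for overt cytotoxicity.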

[10] = read-out: Interferon-gamma inducible Protein 10 (IP10), CXCL10 (gene 3627); test: BSK_KF3CT_IP10: BioMAP Diversity Plus: KF3CT Assay for Interferon-gamma inducible Protein 10 (IP10) Biomarker Activity (AID 2283068); details: primary human keratinocytes with fibroblasts; actives raise or lower the signal
Summary of the method: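 Signal is secreted/surface IP-10 by ELISA in a human primary skin co-culture of keratinocytes and foreskin fibroblasts, taken 24 h post-dosing; DMSO served as negative control.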

[11] = BSK_KF3CT_SRB: Viability Assessment in the BioMAP Diversity Plus: KF3CT Assay (AID 2283069); details: primary human keratinocytes with fibroblasts;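 also: total protein by sulforhodamine B staining as a cytotoxicity measure; read 24 h after compound addition; fitted for both signal gain and loss against DMSO baseline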
Summary of the method: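 Human keratinocyte and foreskin fibroblast co-culture exposed to chemical for 24 h. Total protein measured in parallel cultures by 0.1% sulforhodamine B staining after 10% TCA fixation, read at 560 nm; bidirectional fit relative to DMSO.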

[12] = read-out: Interleukin-1 alpha (IL1a), IL1A (gene 3552); test: BSK_KF3CT_IL1a: BioMAP Diversity Plus: KF3CT Assay for Interleukin-1 alpha (IL1a) Biomarker Activity (AID 2283070); details: primary human keratinocytes with fibroblasts; actives raise or lower the signal
Summary of the method: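 Primary human keratinocyte plus foreskin fibroblast co-culture, dosed and measured at 24 h in 96-well plates. IL-1a level quantified by ELISA; bidirectional fit relative to DMSO.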

[13] = read-out: TIMP metallopeptidase inhibitor 2 (TIMP2), TIMP2 (gene 7077); test: BSK_KF3CT_TIMP2: BioMAP Diversity Plus: KF3CT Assay for TIMP metallopeptidase inhibitor 2 (TIMP2) Biomarker Activity (AID 2283071); details: primary human keratinocytes with fibroblasts; actives raise or lower the signal
Summary of the method: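 Human primary keratinocyte/foreskin fibroblast co-culture dosed with chemical and sampled at 24 h. TIMP-2 levels quantified by ELISA; bidirectional fitting against DMSO negative control as baseline.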

[14] = read-out: Transforming growth factor beta 1 (TGFb1), TGFB1 (gene 7040); test: BSK_KF3CT_TGFb1: BioMAP Diversity Plus: KF3CT Assay for Transforming growth factor beta 1 (TGFb1) Biomarker Activity (AID 2283072); details: primary human keratinocytes with fibroblasts; actives raise or lower the signal
Summary of the method: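 Human keratinocyte plus foreskin fibroblast primary co-culture, dosed with chemical for 24 h. TGF-b1 quantified by ELISA. Activity fitted bidirectionally against DMSO negative control as baseline.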

[15] = read-out: Matrix Metallopeptidase 9 (MMP9), MMP9 (gene 4318); test: BSK_KF3CT_MMP9: BioMAP Diversity Plus: KF3CT Assay for Matrix Metallopeptidase 9 (MMP9) Biomarker Activity (AID 2283074); details: primary human keratinocytes with fibroblasts; actives raise or lower the signal;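 as to AC50: MMP9 protein level quantified by ELISA in the co-culture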
Summary of the method: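 Human keratinocyte and foreskin fibroblast co-culture exposed to chemicals for 24 h; MMP9 biomarker measured by ELISA, bidirectional fitting relative to DMSO; cytotoxicity tracked by SRB total protein staining in parallel cultures.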

[16] = read-out: urokinase plasminogen activator (uPA), PLAU (gene 5328); test: BSK_KF3CT_uPA: BioMAP Diversity Plus: KF3CT Assay for urokinase plasminogen activator (uPA) Biomarker Activity (AID 2283075); details: primary human keratinocytes with fibroblasts; actives raise or lower the signal
Summary of the method: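 Primary human keratinocyte/foreskin fibroblast co-culture exposed to chemical; uPA measured by ELISA at 24 h. Bidirectional fit versus DMSO, with parallel SRB total-protein staining for cytotoxicity.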

CD40, CD40 (gene 958) = test: BSK_LPS_CD40: BioMAP Diversity Plus: LPS Assay for CD40 Biomarker Activity (AID 2283076); details: primary human HUVEC with PBMC; actives raise or lower the signal
Summary of the method: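 Using a multiplexed primary human co-culture (umbilical vein endothelium plus PBMC), CD40 was read by ELISA 24 h after dosing, with cytotoxicity tracked by sulforhodamine B staining of parallel cultures and activity fitted bidirectionally versus DMSO.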

[17] = read-out: E-selectin (Homo sapiens) (UniProt P16581); test: BSK_LPS_Eselectin: BioMAP Diversity Plus: LPS Assay for Eselectin Biomarker Activity (AID 2283077); details: primary human HUVEC with PBMC; actives raise or lower the signal
Summary of the method: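 Dose chemical onto LPS-driven HUVEC/PBMC co-culture; after 24 h, run ELISA for E-selectin; fit up- and down-going responses relative to DMSO control.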

[18] = read-out: Interleukin-8 (IL8), CXCL8 (gene 3576); test: BSK_LPS_IL8: BioMAP Diversity Plus: LPS Assay for Interleukin-8 (IL8) Biomarker Activity (AID 2283078); details: primary human HUVEC with PBMC; actives raise or lower the signal
Summary of the method: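 In this LPS system, chemical-treated human umbilical vein endothelium/PBMC co-cultures were harvested at 24 h for IL-8 ELISA.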

[19] = read-out: C-C motif chemokine 2 (Homo sapiens) (UniProt P13500); test: BSK_KF3CT_MCP1: BioMAP Diversity Plus: KF3CT Assay for Monocyte Chemoattractant Protein 1 (MCP1/CCL2) Biomarker Activity (AID 2283073); details: primary human keratinocytes with fibroblasts; actives raise or lower the signal
Summary of the method: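 Biomarker MCP-1 is measured by ELISA in primary human keratinocytes co-cultured with foreskin fibroblasts, 24 h after chemical treatment; DMSO serves as the negative control and activity baseline.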

Sequence of E-selectin (Homo sapiens) (P16581 whole entry, looked up): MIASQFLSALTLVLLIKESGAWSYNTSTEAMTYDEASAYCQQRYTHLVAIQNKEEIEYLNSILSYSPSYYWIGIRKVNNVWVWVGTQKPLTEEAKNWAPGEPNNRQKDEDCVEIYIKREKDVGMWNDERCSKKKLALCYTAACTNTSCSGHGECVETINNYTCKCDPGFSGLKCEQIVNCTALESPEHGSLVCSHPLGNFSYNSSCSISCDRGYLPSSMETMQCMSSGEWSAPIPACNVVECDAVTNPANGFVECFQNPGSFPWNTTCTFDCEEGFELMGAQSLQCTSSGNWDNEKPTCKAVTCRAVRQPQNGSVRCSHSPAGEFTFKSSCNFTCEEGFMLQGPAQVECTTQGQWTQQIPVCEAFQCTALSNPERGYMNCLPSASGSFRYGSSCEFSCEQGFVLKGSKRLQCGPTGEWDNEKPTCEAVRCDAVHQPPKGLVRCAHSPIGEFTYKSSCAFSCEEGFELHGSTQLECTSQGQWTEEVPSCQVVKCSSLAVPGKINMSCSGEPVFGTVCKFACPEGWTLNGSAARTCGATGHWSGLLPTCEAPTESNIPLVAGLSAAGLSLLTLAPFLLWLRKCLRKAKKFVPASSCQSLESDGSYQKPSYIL

Compound: CCCCCCCCCc1ccc(O)cc1
- AC50 [1]: 5.93 µM (active)
- AC50 [2]: 13.6 µM (active)
- AC50 [3]: 15.4 µM (active)
- AC50 [4]: 16.9 µM (active)
- AC50 [5]: 14.9 µM (active)
- AC50 [6]: 15.4 µM (active)
- AC50 [7]: 13.3 µM (active)
- AC50 [8]: 15.5 µM (active)
- AC50 [9]: 15.1 µM (active)
- AC50 [10]: 13.4 µM (active)
- AC50 [11]: 14.6 µM (active)
- AC50 [12]: 15.6 µM (active)
- AC50 [13]: 14.6 µM (active)
- AC50 [14]: 13.5 µM (active)
- AC50 [15]: 13.2 µM (active)
- AC50 [16]: 17.2 µM (active)
- AC50 (CD40, CD40 (gene 958)): 22.6 µM (active)
- AC50 [17]: 29.9 µM (active)
- AC50 [18]: 27.6 µM (active)

Compound: C1CC2OC2CC1C1CO1 (configuration not stated)
- outcome [1]: inactive
- outcome [2]: inactive
- outcome [3]: inactive
- outcome [4]: inactive
- outcome [5]: inactive
- outcome [6]: inactive
- outcome [7]: inactive
- outcome [8]: inactive
- outcome [9]: inactive
- outcome [10]: inactive
- outcome [11]: inactive
- outcome [12]: inactive
- outcome [13]: inactive
- outcome [19]: inactive
- outcome [15]: inactive
- outcome (CD40, CD40 (gene 958)): inactive
- outcome [17]: inactive
- outcome [18]: inactive

Compound: C=CC(N)=O
- outcome [1]: inactive
- outcome [2]: inactive
- outcome [3]: inactive
- outcome [4]: inactive
- outcome [5]: inactive
- outcome [6]: inactive
- outcome [7]: inactive
- outcome [8]: inactive
- outcome [9]: inactive
- outcome [10]: inactive
- outcome [11]: inactive
- outcome [12]: inactive
- outcome [13]: inactive
- outcome [14]: inactive
- outcome [19]: inactive
- outcome [15]: inactive
- outcome (CD40, CD40 (gene 958)): inactive
- outcome [17]: inactive
- outcome [18]: inactive

Compound: CCC(C)(c1ccc(O)cc1)c1ccc(O)cc1
- AC50 [1]: 30.4 µM (active)
- outcome [2]: inactive
- AC50 [3]: 27.7 µM (active)
- outcome [4]: inactive
- outcome [5]: inactive
- outcome [6]: inactive
- outcome [8]: inactive
- outcome [9]: inactive
- outcome [10]: inactive
- outcome [11]: inactive
- outcome [12]: inactive
- outcome [13]: inactive
- outcome [14]: inactive
- outcome [19]: inactive
- outcome [15]: inactive
- outcome [16]: inactive
- AC50 (CD40, CD40 (gene 958)): 20 µM (active)
- outcome [17]: inactive
- outcome [18]: inactive

Compound: O=C(O)C(F)(F)C(F)(F)C(F)(F)C(F)(F)C(F)(F)C(F)(F)C(F)(F)C(F)(F)F
- AC50 [1]: 34.2 µM (active) and 20.8 µM (active) and 46.7 µM (active)
- outcome [2]: inactive
- outcome [3]: inactive
- outcome [4]: inactive
- AC50 [5]: 19 µM (active)
- outcome [5]: inactive
- outcome [6]: inactive
- outcome [8]: inactive
- outcome [9]: inactive
- AC50 [10]: 30.2 µM (active) and 54.7 µM (active) and 47.3 µM (active)
- outcome [11]: inactive
- AC50 [12]: 7.86 µM (active) and 30 µM (active)
- outcome [12]: inactive
- outcome [13]: inactive
- AC50 [19]: 17.7 µM (active) and 24.9 µM (active)
- outcome [19]: inactive
- AC50 [15]: 33.2 µM (active) and 35.9 µM (active) and 30 µM (active)
- AC50 (CD40, CD40 (gene 958)): 48.3 µM (active) and 45.1 µM (active)
- outcome (CD40, CD40 (gene 958)): inactive
- outcome [17]: inactive
- AC50 [18]: 7.33 µM (active) and 50.3 µM (active)
- outcome [18]: inactive
